Test systems include NCI-H23 lung; NCI-H226 lung; HOP-62 NSCLC; NCI-H460 lung; HOP-92 NSCLC; NCI-H522 lung; A549/ATCC NSCLC; 786-0 renal; COLO 205 colon; DU-145 prostate; K-562 leukemia; MALME-3M melanoma; MDA-MB-231 breast; RXF 393 renal; SF-268 CNS; SF-295 CNS; SF-539 CNS; UACC-257 melanoma; M14 melanoma.
What all share (assay): NCI-60 one-dose screen, 48 h (100 = growth as untreated, 0 = no growth, -100 = all killed)
Conditions in all cases: 10 µM unless noted

About 83,000 compounds went through this panel and 20% of them were active in at least one assay; those are over-represented in the sample as a whole.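 The test compound was applied at a single concentration to cells in 96-well plates for 48 hours, and percent growth was recorded.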 Unmarked numbers belong to inactive results. Activity calls are given as the source filed them. How the source made its calls: active means growth percent below 10; inactive means the rest.

Consider `O=C(CCl)Nc1ccc(NC(=O)c2cc(Cl)ccc2O)c(Cl)c1`, for which the growth in the assay with NCI-H23 lung was 29%; in the assay with NCI-H226 lung, 59%; in the assay on HOP-62 NSCLC, 101%; in the assay on NCI-H460 lung it was 67.1%; in the assay with HOP-92 NSCLC it was 127%; in the assay with NCI-H522 lung, -22.6% (active). Besides, the growth in the assay on A549/ATCC NSCLC is 88.3%; in the assay with 786-0 renal, 88%; in the assay with COLO 205 colon, 95.2%; in the assay with DU-145 prostate, 95.2%; in the assay on K-562 leukemia it was 32.8%; in the assay on MALME-3M melanoma, 81.8%. The growth was 87.6% in the assay with MDA-MB-231 breast; 87.4% in the assay with RXF 393 renal; 85% in the assay with SF-268 CNS; 83.6% in the assay with SF-295 CNS; 73.1% in the assay on SF-539 CNS; 89.9% with UACC-257 melanoma. For the same molecule, in the assay with M14 melanoma, the growth is 76.6%.

On to `COc1cc2oc(-c3cccc(NC(=O)[C@@H](N)C(C)C)c3)cc(=O)c2c(OC)c1OC`, for which the growth in the assay with NCI-H23 lung is 103%; in the assay on NCI-H226 lung, 107%; in the assay on HOP-62 NSCLC it was 103%; in the assay with NCI-H460 lung, 103%; with HOP-92 NSCLC it was 91.9%; with NCI-H522 lung, 92.7%. Also, the growth with A549/ATCC NSCLC was 94.6%; in the assay on 786-0 renal, 87.1%; in the assay on DU-145 prostate, 105%; in the assay with K-562 leukemia, 105%; in the assay on MALME-3M melanoma it was 110%; in the assay with MDA-MB-231 breast, 99.2%. Also, the growth in the assay with RXF 393 renal was 107%; in the assay with SF-268 CNS, 107%; with SF-295 CNS, 96.7%; in the assay with SF-539 CNS, 95.9%; in the assay on UACC-257 melanoma, 108%; in the assay on M14 melanoma, 111%.

In the case of `Cn1cc(C2=C(c3coc4cc(Br)ccc34)C(=O)NC2=O)c2ccccc21`, the growth in the assay on NCI-H23 lung was 86.8%; in the assay on NCI-H226 lung, 74.8%; with NCI-H460 lung it was 98.6%; in the assay on HOP-92 NSCLC, 93.4%; in the assay with NCI-H522 lung it was 72%; in the assay on A549/ATCC NSCLC, 71.6%. Besides, the growth was 83.7% in the assay with 786-0 renal; 71.3% in the assay on COLO 205 colon; 108% in the assay with DU-145 prostate; 27.4% in the assay with K-562 leukemia; 104% in the assay on MALME-3M melanoma; 87.8% in the assay on MDA-MB-231 breast. In addition, the growth in the assay with RXF 393 renal is 66.3%; with SF-268 CNS, 83.5%; in the assay with SF-295 CNS, 86.9%; in the assay on SF-539 CNS it was 69.5%; in the assay on UACC-257 melanoma it was 100%; in the assay on M14 melanoma it was 68.7%.

As to `C#CCn1cc(/C=N/Nc2nc(-c3ccc(Br)cc3)cs2)c2ccccc21`, the growth was 86.7% in the assay with NCI-H23 lung; 94.7% with NCI-H226 lung; 97.3% with NCI-H460 lung; 88.9% in the assay with HOP-92 NSCLC; 88.9% in the assay on NCI-H522 lung; 97% in the assay on A549/ATCC NSCLC. For the same molecule, the growth is 105% with 786-0 renal; 115% with COLO 205 colon; 114% in the assay on DU-145 prostate; 110% in the assay on K-562 leukemia; 100% in the assay with MALME-3M melanoma; 95.8% with MDA-MB-231 breast. Besides, the growth in the assay on RXF 393 renal was 105%; with SF-268 CNS, 108%; in the assay with SF-295 CNS, 97.6%; in the assay with SF-539 CNS it was 93%; in the assay with UACC-257 melanoma, 105%; in the assay with M14 melanoma, 93.9%.

In the case of `O=C1[C@@H]2Cc3c([nH]c4ccccc34)[C@@H](c3ccc(Cl)cc3)N2C(=O)CN1C1CCN(Cc2ccccc2)CC1`, the growth in the assay on NCI-H23 lung was 72.4%; in the assay on NCI-H226 lung it was 72.5%; in the assay with HOP-62 NSCLC, 61%; in the assay with NCI-H460 lung, 20%; with HOP-92 NSCLC, 11.3%; in the assay on NCI-H522 lung, 20.7%. Also, the growth in the assay on A549/ATCC NSCLC is 38.6%; with 786-0 renal, 67%; with COLO 205 colon it was 46.4%; with DU-145 prostate it was 57.5%; in the assay on K-562 leukemia, 3.54% (active); with MALME-3M melanoma, 79.6%. Also, the growth was 64.2% in the assay with MDA-MB-231 breast; 50.3% in the assay on RXF 393 renal; 48% in the assay with SF-268 CNS; 85.2% with SF-295 CNS; 72.7% in the assay on SF-539 CNS; 75.8% with UACC-257 melanoma. In the assay with M14 melanoma, the growth is 7.82% (active).

On to `C/C(=N\NC(N)=S)c1nnn(-c2ccc([N+](=O)[O-])cc2)c1C`, for which the growth in the assay with NCI-H23 lung was 95.4%; in the assay with NCI-H226 lung it was 93.1%; in the assay on HOP-62 NSCLC, 99.4%; in the assay with NCI-H460 lung, 100%; in the assay with HOP-92 NSCLC, 98.7%; with NCI-H522 lung it was 89.6%. In addition, the growth with A549/ATCC NSCLC was 103%; in the assay with 786-0 renal, 103%; with COLO 205 colon it was 103%; in the assay with DU-145 prostate, 104%; with K-562 leukemia, 119%; in the assay on MALME-3M melanoma, 92.8%. Also, the growth with MDA-MB-231 breast is 96.2%; in the assay on RXF 393 renal, 66.2%; with SF-268 CNS it was 97%; in the assay with SF-295 CNS, 98.8%; with SF-539 CNS, 97.5%; with UACC-257 melanoma, 98.4%. In the assay with M14 melanoma, the growth was 99.5%.

For `CCc1cc(OC(=O)N2CCC(N3CCCCC3)CC2)ccc1Nc1cc(-c2ccc(-n3cccn3)cc2)[nH]n1`, the growth is 80.3% in the assay on NCI-H23 lung; 77.9% with NCI-H226 lung; 66.3% in the assay on HOP-62 NSCLC; -15.5% (active) in the assay with NCI-H460 lung; 103% in the assay with HOP-92 NSCLC; 96.2% with NCI-H522 lung. Besides, the growth in the assay on A549/ATCC NSCLC was 53.8%; in the assay on 786-0 renal, 58%; with COLO 205 colon, 60.1%; with DU-145 prostate, -26.3% (active); in the assay on K-562 leukemia it was -17.2% (active); in the assay on MALME-3M melanoma, -6.02% (active). For the same molecule, the growth with MDA-MB-231 breast was 59.5%; with RXF 393 renal, 52.5%; in the assay with SF-268 CNS, 75.9%; with SF-295 CNS, 62.4%; in the assay with SF-539 CNS, -54.8% (active); in the assay with UACC-257 melanoma it was -49.1% (active). Also, the growth in the assay on M14 melanoma was -85.5% (active).

Turning to `Cc1ccc2c(n1)C(=O)C(Cl)=C(Nc1cccc(C(=O)OC(C)(C)C)c1)C2=O`, the growth in the assay on NCI-H23 lung is 73.7%; in the assay on NCI-H226 lung, 82.8%; in the assay on HOP-62 NSCLC it was 108%; in the assay on NCI-H460 lung, 101%; with HOP-92 NSCLC, 88.8%; with NCI-H522 lung, 60.6%. Besides, the growth is 106% in the assay on A549/ATCC NSCLC; 99.8% in the assay with 786-0 renal; 119% in the assay with COLO 205 colon; 94.8% with DU-145 prostate; -18.1% (active) in the assay with K-562 leukemia; 127% in the assay on MALME-3M melanoma. In addition, the growth in the assay on MDA-MB-231 breast is 74.4%; in the assay with RXF 393 renal it was 84.3%; in the assay on SF-268 CNS, 93.4%; in the assay with SF-295 CNS, 104%; in the assay on SF-539 CNS, 105%; with UACC-257 melanoma it was 72.3%. For the same molecule, in the assay on M14 melanoma, the growth is 96.5%.

These data come from PubChem BioAssay (NCI).
